PubChem BioAssay (EPA / NIEHS)
Results filed as inconclusive are left out. Some structures have more than one record in an assay (separate samples or runs), and their calls can disagree. Active and inactive are the calls of the source. How the source made its calls: active means hit-call score of the fitted dose curve at least 0.9, where 1 is the maximum; inconclusive means response in the unintended direction; inactive means score below 0.9.

Biological target: Collagenase 3 (Homo sapiens) (UniProt P45452)
Assay: NVS_ENZ_hMMP13: NovaScreen (NVS) Enzymatic Assay for human Matrix Metalloproteinase-13 (MMP13) (AID 2283182)
Procedure, shortened: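 Recombinant MMP13 cleaving fluorescent substrate, cell-free, measured 1 h after dosing. Primary duplicate screen at 25 uM; actives tested in concentration-response up to 50 uM; loss of signal relative to DMSO.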

SMILES | outcome | AC50
COC(=O)c1ccccc1S(=O)(=O)NC(=O)Nc1nc(C)nc(OC)n1 | inactive | 
O=C(Nc1ccccc1)Nc1cnns1 | inactive | 
O=C(O)C(F)(F)C(F)(F)C(F)(F)C(F)(F)C(F)(F)C(F)(F)C(F)(F)F | inactive | 
CC[C@H](C)[C@H]1O[C@]2(C=C[C@@H]1C)C[C@@H]1C[C@@H](C/C=C(\C)[C@@H](O[C@H]3C[C@H](OC)[C@@H](O[C@H]4C[C@H](OC)[C@@H](O)[C@H](C)O4)[C@H](C)O3)[C@@H](C)/C=C/C=C3\CO[C@@H]4[C@H](O)C(C)=C[C@@H](C(=O)O1)[C@]34O)O2 (tested in a mixture with another compound) |  | 25 µM (active)

Biological target: human Matrix Metalloproteinase-7 (MMP7), MMP7 (gene 4316) (UniProt P09237)
Assay: NVS_ENZ_hMMP7: NovaScreen (NVS) Enzymatic Assay for human Matrix Metalloproteinase-7 (MMP7) (AID 2283183)
Procedure, shortened: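 Compounds first tested at 25 uM in duplicate, then at up to 50 uM in concentration series if active. Protease activity measured by fluorescence intensity 1 h after dosing, with fitting relative to DMSO.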

human Matrix Metalloproteinase-7 (MMP7), MMP7 (gene 4316), sequence (P09237 whole entry, looked up): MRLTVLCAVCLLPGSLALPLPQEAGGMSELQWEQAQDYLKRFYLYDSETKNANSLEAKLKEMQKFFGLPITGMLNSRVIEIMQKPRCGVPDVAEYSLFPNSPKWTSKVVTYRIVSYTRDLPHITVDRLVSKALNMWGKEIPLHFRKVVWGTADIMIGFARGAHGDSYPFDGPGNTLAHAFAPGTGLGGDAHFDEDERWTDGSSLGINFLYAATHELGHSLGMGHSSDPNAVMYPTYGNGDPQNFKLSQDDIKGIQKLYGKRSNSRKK

SMILES | AC50 | outcome
O=S(=O)(O)C(F)(F)C(F)(F)C(F)(F)C(F)(F)C(F)(F)C(F)(F)C(F)(F)C(F)(F)F | 1.73 µM (active) | 
Oc1ccc(Cl)cc1Cc1ccccc1 | 6.41 µM (active) | 
N#Cc1c(Cl)c(Cl)c(Cl)c(C#N)c1Cl |  | inactive
Oc1cc(Cl)ccc1Oc1ccc(Cl)cc1Cl | 13 µM (active) | inactive

Biological target: human Matrix Metalloproteinase-2 (MMP2), MMP2 (gene 4313) (UniProt P08253)
Assay: NVS_ENZ_hMMP2: NovaScreen (NVS) Enzymatic Assay for human Matrix Metalloproteinase-2 (MMP2) (AID 2283184)
Procedure, shortened: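 Compounds first screened in duplicate at a single 25 uM, with actives followed up in concentration series. Recombinant human MMP2 cleaves a fluorogenic substrate; fluorescence taken at 1 h, inhibition fitted relative to DMSO.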

human Matrix Metalloproteinase-2 (MMP2), MMP2 (gene 4313), sequence (P08253 whole entry, looked up): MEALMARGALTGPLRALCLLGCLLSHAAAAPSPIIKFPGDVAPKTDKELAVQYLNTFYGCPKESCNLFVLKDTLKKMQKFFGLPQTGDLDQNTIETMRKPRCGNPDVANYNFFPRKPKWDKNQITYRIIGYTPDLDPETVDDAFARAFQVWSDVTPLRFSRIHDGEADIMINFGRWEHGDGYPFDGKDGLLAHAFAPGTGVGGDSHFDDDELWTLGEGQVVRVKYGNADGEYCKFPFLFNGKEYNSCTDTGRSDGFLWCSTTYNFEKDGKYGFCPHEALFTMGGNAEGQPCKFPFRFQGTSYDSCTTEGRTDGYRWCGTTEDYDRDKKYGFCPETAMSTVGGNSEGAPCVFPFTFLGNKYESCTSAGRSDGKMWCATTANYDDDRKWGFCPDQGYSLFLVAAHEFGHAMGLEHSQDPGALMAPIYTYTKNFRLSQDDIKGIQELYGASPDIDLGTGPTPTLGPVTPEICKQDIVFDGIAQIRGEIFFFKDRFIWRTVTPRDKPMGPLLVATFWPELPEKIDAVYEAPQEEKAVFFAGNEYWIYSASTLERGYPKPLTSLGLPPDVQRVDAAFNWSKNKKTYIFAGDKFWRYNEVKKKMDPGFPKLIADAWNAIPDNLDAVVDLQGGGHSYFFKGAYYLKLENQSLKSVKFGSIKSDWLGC

SMILES | outcome
O=S(=O)(O)C(F)(F)C(F)(F)C(F)(F)C(F)(F)C(F)(F)C(F)(F)C(F)(F)C(F)(F)F | inactive
CCC(C)(C)C(=O)OC1=C(c2ccc(Cl)cc2Cl)C(=O)OC12CCCCC2 | inactive
Oc1cc(Cl)ccc1Oc1ccc(Cl)cc1Cl | inactive

Biological target: human Mitogen- and Stress-activated Protein Kinase-1 (Msk1), RPS6KA5 (gene 9252) (UniProt O75582)
Assay: NVS_ENZ_hMsk1: NovaScreen (NVS) Enzymatic Assay for human Mitogen- and Stress-activated Protein Kinase-1 (Msk1) (AID 2283187)
Procedure: NVS_ENZ_hMsk1 is a biochemical, single-readout assay that uses extracted gene-proteins in a cell-free assay. Measurements were taken 1 hour after chemical dosing in a 384-well plate.NVS_ENZ_hMsk1 is one of one assay component(s) measured or calculated from the NVS_ENZ_hMsk1 assay. It is designed to make measurements of enzyme activity, a form of enzyme reporter, as detected with fluorescence intensity signals by Fluorescence and electrophoretic mobility shift technology.Data from the assay component NVS_ENZ_hMsk1 was analyzed into 1 assay endpoint. This assay endpoint, NVS_ENZ_hMsk1, was analyzed in the positive analysis fitting direction relative to DMSO as the negative control and baseline of activity. Using a type of enzyme reporter, loss-of-signal activity can be used to understand changes in the enzymatic activity as they relate to the gene RPS6KA5. Furthermore, this assay endpoint can be referred to as a primary readout, because this assay has produced multiple assay endpoints where this one serves a enzymatic activity function. To generalize the intended target to other relatable targets, this assay endpoint is annotated to the kinase intended target family, where the subfamily is serine/threonine kinase.
Binding assays used specific radioligands (tritiated, iodinated) with non-radioactive competitive displacement ligands in agonist or antagonist protocols (as indicated) and various reference compounds and inhibitors to titrate specific binding to receptors and transporters. Most enzyme assays (CYPs, kinases, phosphatases, proteases, HDACs) used recombinant protein and specific substrates (fluorescence mostly, some colorimetric and radioactive) and inhibitors, followed by a biochemical separation of substrate and product. All assays for the biochemical HTS were initially run in duplicate at a single concentration (10 uM for CYP450 assays and 25 uM for all others). […]

human Mitogen- and Stress-activated Protein Kinase-1 (Msk1), RPS6KA5 (gene 9252), sequence (O75582 whole entry, looked up): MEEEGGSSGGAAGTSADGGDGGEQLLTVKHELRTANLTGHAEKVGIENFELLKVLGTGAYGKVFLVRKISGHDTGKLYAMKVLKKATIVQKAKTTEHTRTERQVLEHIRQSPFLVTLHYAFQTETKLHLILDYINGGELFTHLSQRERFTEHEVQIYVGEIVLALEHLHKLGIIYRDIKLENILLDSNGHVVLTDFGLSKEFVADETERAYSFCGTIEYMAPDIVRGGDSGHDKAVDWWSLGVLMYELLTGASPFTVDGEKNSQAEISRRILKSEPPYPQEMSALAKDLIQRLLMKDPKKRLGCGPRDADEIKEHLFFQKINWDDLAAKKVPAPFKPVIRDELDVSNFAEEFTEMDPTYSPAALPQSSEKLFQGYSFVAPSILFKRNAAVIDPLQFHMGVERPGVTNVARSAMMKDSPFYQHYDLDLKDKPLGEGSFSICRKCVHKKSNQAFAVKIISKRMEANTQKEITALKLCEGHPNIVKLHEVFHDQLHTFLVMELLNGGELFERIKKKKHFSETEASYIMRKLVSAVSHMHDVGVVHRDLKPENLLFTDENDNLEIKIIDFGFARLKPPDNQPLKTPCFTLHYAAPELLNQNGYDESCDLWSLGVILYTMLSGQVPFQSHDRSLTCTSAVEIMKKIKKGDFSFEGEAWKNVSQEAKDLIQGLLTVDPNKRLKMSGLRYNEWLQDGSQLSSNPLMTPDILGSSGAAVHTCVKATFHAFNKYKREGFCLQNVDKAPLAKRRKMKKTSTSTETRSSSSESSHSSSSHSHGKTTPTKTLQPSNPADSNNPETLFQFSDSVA

SMILES | AC50 | outcome
O=S(=O)(O)C(F)(F)C(F)(F)C(F)(F)C(F)(F)C(F)(F)C(F)(F)C(F)(F)C(F)(F)F | 24.1 µM (active) | 
O=C(O)C(F)(F)C(F)(F)C(F)(F)C(F)(F)C(F)(F)C(F)(F)C(F)(F)F |  | inactive
COC(=O)c1ccccc1S(=O)(=O)NC(=O)N(C)c1nc(C)nc(OC)n1 |  | inactive

Biological target: human Matrix Metalloproteinase-9 (MMP9), MMP9 (gene 4318) (UniProt P14780)
Assay: NVS_ENZ_hMMP9: NovaScreen (NVS) Enzymatic Assay for human Matrix Metalloproteinase-9 (MMP9) (AID 2283190);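 further: cell-free recombinant MMP9 protease activity read by fluorescent substrate signal; active means inhibition seen as loss of fluorescence signal versus DMSO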
Procedure: NVS_ENZ_hMMP9 is a biochemical, single-readout assay that uses extracted gene-proteins in a cell-free assay. Measurements were taken 1 hour after chemical dosing in a 96-well plate.NVS_ENZ_hMMP9 is one of one assay component(s) measured or calculated from the NVS_ENZ_hMMP9 assay. It is designed to make measurements of enzyme activity, a form of enzyme reporter, as detected with fluorescence intensity signals by Fluorescence technology.Data from the assay component NVS_ENZ_hMMP9 was analyzed into 1 assay endpoint. This assay endpoint, NVS_ENZ_hMMP9, was analyzed in the positive analysis fitting direction relative to DMSO as the negative control and baseline of activity. Using a type of enzyme reporter, loss-of-signal activity can be used to understand changes in the enzymatic activity as they relate to the gene MMP9. Furthermore, this assay endpoint can be referred to as a primary readout, because this assay has produced multiple assay endpoints where this one serves a enzymatic activity function. To generalize the intended target to other relatable targets, this assay endpoint is annotated to the protease intended target family, where the subfamily is matrix metalloproteinase.
Binding assays used specific radioligands (tritiated, iodinated) with non-radioactive competitive displacement ligands in agonist or antagonist protocols (as indicated) and various reference compounds and inhibitors to titrate specific binding to receptors and transporters. Most enzyme assays (CYPs, kinases, phosphatases, proteases, HDACs) used recombinant protein and specific substrates (fluorescence mostly, some colorimetric and radioactive) and inhibitors, followed by a biochemical separation of substrate and product. All assays for the biochemical HTS were initially run in duplicate at a single concentration (10 uM for CYP450 assays and 25 uM for all others). […] Each assay was run with positive and negative controls, and concurrent controls on every plate. The follow-up (secondary) screen tested active chemical-pairs in concentration series, as well as a few additional assays not tested in the primary screen, some selected negative inactives, and several cases re-run in the concentration series for confirmatory purposes.

human Matrix Metalloproteinase-9 (MMP9), MMP9 (gene 4318), sequence (P14780 whole entry, looked up): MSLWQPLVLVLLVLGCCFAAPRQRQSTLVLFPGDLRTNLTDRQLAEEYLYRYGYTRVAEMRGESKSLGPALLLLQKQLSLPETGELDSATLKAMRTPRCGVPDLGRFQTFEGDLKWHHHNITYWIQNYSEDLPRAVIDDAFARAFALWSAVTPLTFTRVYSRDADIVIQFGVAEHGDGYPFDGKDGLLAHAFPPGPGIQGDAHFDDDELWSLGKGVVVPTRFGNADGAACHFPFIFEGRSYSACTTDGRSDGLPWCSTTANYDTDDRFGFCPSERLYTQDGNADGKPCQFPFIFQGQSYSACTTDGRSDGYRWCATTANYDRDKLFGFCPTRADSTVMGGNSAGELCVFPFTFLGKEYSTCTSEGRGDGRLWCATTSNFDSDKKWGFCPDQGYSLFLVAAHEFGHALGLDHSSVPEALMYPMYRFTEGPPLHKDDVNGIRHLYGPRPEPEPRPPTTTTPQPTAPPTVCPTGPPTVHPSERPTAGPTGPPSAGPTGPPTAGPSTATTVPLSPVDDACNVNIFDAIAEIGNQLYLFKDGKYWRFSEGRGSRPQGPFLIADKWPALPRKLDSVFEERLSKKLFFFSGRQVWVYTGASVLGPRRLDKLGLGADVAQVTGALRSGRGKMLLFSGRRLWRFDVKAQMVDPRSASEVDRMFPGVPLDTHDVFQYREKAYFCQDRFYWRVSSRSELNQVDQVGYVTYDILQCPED

SMILES | outcome | AC50
O=S(=O)(O)C(F)(F)C(F)(F)C(F)(F)C(F)(F)C(F)(F)C(F)(F)C(F)(F)C(F)(F)F | inactive | 
O=C(O)C(F)(F)C(F)(F)C(F)(F)C(F)(F)C(F)(F)C(F)(F)C(F)(F)F | inactive | 
CNC(=O)CSP(=S)(OC)OC | inactive | 
CN1CSC(=S)N(C)C1 | inactive | 
CC[C@H](C)[C@H]1O[C@]2(C=C[C@@H]1C)C[C@@H]1C[C@@H](C/C=C(\C)[C@@H](O[C@H]3C[C@H](OC)[C@@H](O[C@H]4C[C@H](OC)[C@@H](O)[C@H](C)O4)[C@H](C)O3)[C@@H](C)/C=C/C=C3\CO[C@@H]4[C@H](O)C(C)=C[C@@H](C(=O)O1)[C@]34O)O2 (tested in a mixture with another compound) |  | 5.22 µM (active)
Oc1ccc(Cl)cc1Cc1ccccc1 | inactive | 
Oc1cc(Cl)ccc1Oc1ccc(Cl)cc1Cl | inactive | 
